Screening data (PubChem)
NADH enzymes = inhibition of NAD/NADH coupling enzymes, library profiling. coupled PK/LDH NADH assays, four targets. IC50, µM (highest dose often 10 µM). 65,000 tested, 0.02% active. AID 774;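 active means single-dose screening hits from any of four coupled enzyme assays that gave an IC50 when retested across doses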;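 further: the DPM-DC format reads NADH fluorescence rather than 340 nm absorbance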
Spn MK inh = inhibitors of Streptococcus pneumoniae mevalonate kinase; purified MK, PK/LDH-coupled NADH absorbance 340 nm; inhibition, % at 10 µM; 65,000 tested, 0.48% active; AID 555;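 active means ranked among the strongest by inhibition in the single 10 µM screen, a fixed top-ranked set picked for dose follow-up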
DPM-DC inhibit = inhibitors of Streptococcus pneumoniae diphosphomevalonate decarboxylase; purified DPM-DC, PK/LDH coupled NADH fluorescence; calls only at 10 µM; 65,000 tested, 0.49% active; AID 556;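 active means the 320 compounds with the highest percent inhibition in the single-dose primary screen, excluding strongly autofluorescent ones, cut at about 32% in these data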;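 further: kinetic rate of NADH fluorescence loss reporting ADP formed by the decarboxylase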
Fluor 339 460 = intrinsic fluorescence of library compounds, ex339/em460 – biochemical, MLSMR library, data from DPM-DC assay, artefact control, profiling panel. 65,000 tested, 5.5% active. fluorescence fold increase at 10 µM. compound autofluorescence, ex339/em460 nm, NADH buffer; stronger effect = higher value; 1 = no-compound wells, NADH background. AID 709;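 active means at 10 µM, mean starting fluorescence two-fold or more over control wells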;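 further: signal is the first read of a kinetic run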
A340 absorber = compounds absorbing at 340 nm; compound absorbance at 340 nm, fold over control; AID 708; 65,000 tested, under 10 active; fold change at 10 µM;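 active means at 10 µM dose, initial 340 nm absorbance at least 2 fold that of control wells; inactive means change under 2 fold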;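 further: initial absorbance extrapolated from kinetic A340 decline of NADH oxidation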
Spn PMK inh = S. pneumoniae PMK inhibition | purified PMK, PK/LDH-coupled NADH absorbance 340 nm | inhibition, % at 10 µM | 65,000 tested, 0.49% active | AID 539;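 active means top-ranked compounds by inhibition in the single 10 µM screen, taking a fixed number of the strongest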
Of the large screens only hits and unclear results are named; the others gave an inactive call; [ ] = remark or other dose. Only some compounds are listed: those with a hit (about 6.8% of all), similar ones and a draw of the others.

CCCCc1nc(NCCN2CCOCC2)c(C#N)c2c1COC(C)(C)C2	none
c1coc(C2Nc3cccc4cccc(c34)N2)c1	Fluor 339 460 3.8 (not shown: DPM-DC inhibit)
CCN(CC)C(=O)C1CCCN(C/C(C)=C/c2ccccc2)C1 (stereo not given)	Spn PMK inh 26.0
CCCc1cc(=O)oc2cc(OCC(=O)Nc3cc(C)on3)ccc12	Fluor 339 460 3.57
N#Cc1nc(-c2ccco2)oc1NCc1ccco1	Fluor 339 460 2.4 (not shown: DPM-DC inhibit)
c1ccc2nc(N3CCOCC3)c(N3CCOCC3)nc2c1	none
Cc1cccc(N(CC(=O)NC2CCCC2)C(=O)CCCC(=O)Nc2ccccn2)c1	none
CCN1C2=C(C(=O)CCC2)C(c2ccc(O)c(Br)c2)C2=C1CCCC2=O	Fluor 339 460 2.07 (not shown: DPM-DC inhibit)
c1ccc(-n2ncc3c(N4CCN(c5ccccn5)CC4)nc(N4CCCCCC4)nc32)cc1	none
CCc1nn2cc(-c3ccccc3)nc2s1	none
O=C(CN(CCN1CCOCC1)C(=O)Cn1nnc(-c2ccc(F)cc2)n1)NC1CCCCC1	Fluor 339 460 3.6 (not shown: DPM-DC inhibit)
COc1ccc(CNC(=O)C2CCN(S(=O)(=O)c3cccc4cccnc34)CC2)cc1	Spn PMK inh 27.0
O=C(NC1CC1)c1ccc(S(=O)(=O)NC2CCCCCC2)cc1	none
Cc1cnc(C(=O)Nc2ccccc2-c2nnn(CC(=O)NC3CCCC3)n2)cn1	none
CC1CCCCN1CCNC(=O)c1cc2c(-c3ccccc3F)nn(C)c2s1 (stereo not given)	Fluor 339 460 2.1 (not shown: DPM-DC inhibit)
COc1cc(-c2nnc(COc3ccc4ccccc4c3)o2)cc(OC)c1OC	Spn PMK inh 28
Cc1oc2c(CN(C)C)c(O)ccc2c(=O)c1-c1ccc2ccccc2n1	none
C=CCNc1ncnc2c1[nH]c1ccc(C)cc12	Fluor 339 460 4 (not shown: DPM-DC inhibit)
Cc1ccccc1C(=O)NCc1ccncc1	none
CCCCN(C)C(=O)c1c[nH]c2ccc(S(=O)(=O)N3CCOCC3)cc2c1=O	Fluor 339 460 2.2 (not shown: DPM-DC inhibit)
Clc1ccccc1C1SCC2Nc3ccccc3CN21 (stereo not given)	none
C=CCSC1=C(C#N)C(c2ccc(OCC)cc2)CC(=O)N1 (stereo not given)	none
c1csc(C2C3=C(Nc4ncnn42)c2ccccc2OC3)c1 (stereo not given)	Fluor 339 460 2.34
CC1(C)CC(=O)c2cc(OCC(=O)NCCCN3CCN(c4ccccc4F)CC3)ccc2O1	Fluor 339 460 3.4 (not shown: DPM-DC inhibit)
CCOC(=O)N1CCC(N2C(=O)c3ccccc3C2Nc2cc(C(=O)OC)cc(C(=O)OC)c2)CC1 (stereo not given)	Fluor 339 460 2.1 (not shown: DPM-DC inhibit)
S=c1[nH]nc(-c2ccccc2)n1C1C=CCCC1 (stereo not given)	DPM-DC inhibit active
O=C(CSc1nc2ccccc2c(=O)n1Cc1ccco1)NCc1ccccc1	none
COc1ccccc1-c1c(C)nn2c(C)cc(C)nc12	none
Cc1cc(N2CCN(C)CC2)nc2ccc(NC(=O)CCC(=O)NCc3ccco3)cc12	Fluor 339 460 3.5
COc1cccc(N2CC(C(=O)Nc3ccc(C(=O)OC(C)C)cc3)CC2=O)c1 (stereo not given)	none
CCOC(=O)N1CCN(c2nc(C)c3c(n2)CC(C)CC3=O)CC1 (stereo not given)	none
O=C(CSCC(=O)N1CCCCC1)OCC(=O)c1c[nH]c2ccccc12	none
CCOC(=O)c1c(NC(=O)c2nn(CC)cc2Br)sc(C)c1C	Fluor 339 460 3.5 (not shown: DPM-DC inhibit)
Cc1ccc(S(=O)(=O)C(C#N)c2nc3ccccc3nc2N2CCC(C)CC2)cc1 (stereo not given)	none
CN(CCc1ccccn1)Cc1ccc(Cl)cc1Cl	Spn MK inh 44
CCOCC(=O)NCc1ccc2c(c1)OCO2	none
CCOC(=O)c1[nH]c2ccc(OC)cc2c1NC(=O)C(C)N1CCC2(CC1)OCCO2 (stereo not given)	Fluor 339 460 3.8 (not shown: DPM-DC inhibit)
CCCCCOc1ccc(C(=O)NC(C(=O)O)C(C)C)cc1 (stereo not given)	none
Cc1ccc(C(c2nnnn2CC2CCCO2)N2CCN(C(=O)c3ccco3)CC2)cc1 (stereo not given)	Spn PMK inh 32
CCCCn1c(SCC(=O)N2CCOCC2)nnc1-c1cccs1	none
COc1cccc(CC(NC(C)=O)C(=O)NC2CCN(c3nc(C)cc(C)c3C#N)CC2)c1 (stereo not given)	none
COc1ccccc1-n1c(=O)[nH]c2c(C(N)=O)nc(-c3cccnc3)nc21	Fluor 339 460 2.5 (not shown: DPM-DC inhibit)
CC1=CC(C#N)(C#N)C(C#N)(C#N)C(c2ccccc2)N1 (stereo not given)	Fluor 339 460 3.1
O=C(NC1CCCCCCC1)c1ccccc1O	Fluor 339 460 2.97
CC1(C)Cc2c(c(N3CCOCC3)nc3sc(C(=O)N4CCCCC4)c(N)c23)CO1	Fluor 339 460 2.13 (not shown: DPM-DC inhibit)
CCOC(=O)CSc1cccc2cccnc12	Fluor 339 460 3.62 (not shown: DPM-DC inhibit)
CN1CCN(C(c2ccc(F)cc2)c2nnnn2Cc2cccs2)CC1 (stereo not given)	none
O=C(O)CCCC(=O)NCCCCc1ccccc1	none
Cn1c(=O)c2nc(-c3ccccc3)oc2c2ccccc21	Fluor 339 460 5 (not shown: DPM-DC inhibit)
c1csc(Cn2c(-c3cccs3)nc3ccccc32)c1	Fluor 339 460 2.8
O=c1cc(-c2ccccc2)c2ccc(O)c(CN3CCCCC3)c2o1	Fluor 339 460 2.4
COc1ccc2nc(CC(C)(C)CC(=O)O)c[n+]([O-])c2c1	Fluor 339 460 2.9 (not shown: DPM-DC inhibit)
CN(CCc1ccccn1)Cc1ccc(Cl)cc1	Spn MK inh 59
CC(=O)Nc1nnc(-c2ccc3c(c2)CCCC3)o1	none
COC(=O)CSc1nnc(CNc2ccc(OC)cc2)n1C	none
Cc1ccc(-c2nn3c(C)nnc3s2)cc1NCc1c(F)cccc1Cl	Fluor 339 460 2.3
COc1ccccc1N1CCN(Cc2ccc(OC)c(OC)c2OC)CC1	Spn MK inh 47.0
CCCC(=O)Nc1nc2ccc(OCC)cc2s1	none
CCCn1c(=NC(=O)c2ccncc2)c(C(=O)OCC)cc2c(=O)n3cccc(C)c3nc21	none
CCCOc1cccc(C2C(C(=O)c3ccc(C)o3)=C(O)C(=O)N2CCCN(C)C)c1 (stereo not given)	none
CN(C)c1oc(-c2cccs2)nc1C#N	Fluor 339 460 2.4 (not shown: DPM-DC inhibit)
Nc1ccc2nn(-c3cccc4ccccc34)nc2c1	Fluor 339 460 2.2 (not shown: DPM-DC inhibit)
COCc1cc(C)nc(N2CCOCC2)c1C#N	Fluor 339 460 2.1 (not shown: DPM-DC inhibit)
CCOC(=O)C(CC)Sc1nc(-c2ccc(OC)cc2)nc2c1c(=O)n(C)c(=O)n2C (stereo not given)	Fluor 339 460 5 (not shown: DPM-DC inhibit)
CCOc1ccc(OCC)c(NC(=O)CN2CCN(c3cccc(C)c3C)CC2)c1	Spn MK inh 62.0
Cc1ccc(CCNC(=O)C2CCCN(c3nc4ccccc4o3)C2)cc1 (stereo not given)	none
